The values that follow come from PubChem BioAssay (Tox21).

Several values for one entry are separate records, joined by “and”; a condition that tells them apart may be missing. Identical values can stand only once. Inconclusive results are not listed. A number with no mark means an inactive call. Activity calls are given as the source filed them. Calls follow the shape of the dose curve; as a rule, active = well fitted inhibition curve with a large enough effect in the repeat runs; inconclusive = weak or mixed curves; inactive = flat fitted curve, though single readings scatter.
% is scaled to controls: 0 for no effect and ±100 for the full control effect.

For this experiment, the target named is Luciferin 4-monooxygenase (Photinus pyralis) (UniProt P08659). As to the kind of experiment: qHTS assay to identify small molecule inhibitors of firefly luciferase (AID 1224835). Also: nearly all actives have a fitted effect of over 25% in size. The following applies: purified P. pyralis luciferase, luminescence inhibition; series mostly up to 115 µM; activity change, negative = inhibition: at the top concentration. From the text: U.S. Tox21 Program National Center for Advancing Translational Sciences [NCATS] NIH Chemical Genomics Center [NCGC] U.S. Environmental Protection Agency [EPA] National Institutes of Environmental Health Sciences [NIEHS] National Toxicology Program [NTP] U.S. Food and Drug Administration [FDA] Tox21 Assay Overview: Firefly (Photinus pyralis) luciferase is one of the most commonly used transcriptional reporters. Firefly luciferase reporter-gene assays are generally considered one of the most sensitive assay types (Wood, 1995; Wood, 1998). However, it was initially observed, in 1991, by Thompson et al., that compounds that resemble the substrates of firefly luciferase (FLuc) can act as competitive inhibitors of the enzyme, and that these compounds, upon interaction with luciferase in the cell, can actually stabilize the protein and increase its half-life. Previous profiling work by other groups to determine the prevalence of compounds that affect FLuc enzymatic activity (PubChem AID 411) identified that ~3% of the MLSMR library (then at ~72K) inhibited FLuc. […] Thus the Tox21 10K library is profiled for activity against FLuc using a biochemical assay of purified FLuc and KM concentrations of FLuc substrates (D-luciferin and ATP).
Sequence of Luciferin 4-monooxygenase (Photinus pyralis) (P08659 whole entry, looked up): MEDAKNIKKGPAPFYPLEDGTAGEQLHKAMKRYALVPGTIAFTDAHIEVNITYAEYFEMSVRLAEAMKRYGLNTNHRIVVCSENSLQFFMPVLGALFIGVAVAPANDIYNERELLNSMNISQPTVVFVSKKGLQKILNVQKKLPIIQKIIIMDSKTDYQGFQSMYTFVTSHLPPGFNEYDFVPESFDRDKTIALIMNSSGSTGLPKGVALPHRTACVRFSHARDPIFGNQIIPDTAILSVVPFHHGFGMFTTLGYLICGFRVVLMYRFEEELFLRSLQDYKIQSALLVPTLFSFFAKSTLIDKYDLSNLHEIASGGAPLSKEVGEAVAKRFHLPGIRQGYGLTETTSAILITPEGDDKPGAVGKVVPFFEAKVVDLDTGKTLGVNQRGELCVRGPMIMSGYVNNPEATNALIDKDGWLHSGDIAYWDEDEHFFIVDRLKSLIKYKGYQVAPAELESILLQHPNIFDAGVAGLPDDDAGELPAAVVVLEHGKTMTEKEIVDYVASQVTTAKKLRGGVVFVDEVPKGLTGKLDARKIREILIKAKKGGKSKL
These assay plates were then treated with 23nL of compound or DMSO using a Kalypsys pin tool, which allows for delivery of a 6-point interplate titration of each compound to the assay plate (quantitative HTS.) 1 uL of firefly luciferase mix (containing 50 mM Tris acetate, pH 7.6, 0.04 uM P. pyralis luciferase, 0.01% Tween, 0.05% BSA and dH2O) was then delivered by FRD to each well. Luciferase activity was then measured using a ViewLux CCD imager.
On the technique in general: Quantitative high-throughput screening tests each substance at several concentrations.
For the compound `CNC(=O)Oc1cc(C)cc(C(C)C)c1`, the “activity change, negative = inhibition” value is 0.438%. For the compound `COC(=O)c1cc(Oc2ccc(Cl)cc2Cl)ccc1[N+](=O)[O-]`, the “activity change, negative = inhibition” value is -0.418%. On the same count and under the same terms, as for `O=[N+]([O-])c1ccc(Cl)c(Cl)c1Cl`, the figure is -1.83%. Turning to `Cc1ccc2cc3c(ccc4ccccc43)c3c2c1CC3`, the Potency was 11.3 µM (active).

Take `CNN`: the “activity change, negative = inhibition” value is -1.87%. Regarding `CCN(CC)Cc1nccn1-c1ccc([N+](=O)[O-])cc1C(=O)c1ccccc1Cl`, the “activity change, negative = inhibition” value was -1.94% [at 52.9 µM]. On to `N#Cc1sc2c(=O)c3ccccc3c(=O)c=2sc1C#N`, for which the Potency is 4.48 µM (active). With `COP(=O)(OC)Oc1ccc([N+](=O)[O-])cc1`, the “activity change, negative = inhibition” value is -1.1%.

In the case of `Clc1c(Cl)c(Cl)c(Cl)c(Cl)c1Cl`, the activity change, negative = inhibition was 2.81% [at 10.5 µM]. The same measure, in the same setting: as for `CC[C@]1(O)CC[C@H]2[C@@H]3CCC4=CCCC[C@@H]4[C@H]3CC[C@@]21C`, the figure is -3.79% [at 52.9 µM].

In the case of `CC(C)N(C(=O)CCl)c1ccccc1`, the Potency entry was “inactive”.

`O=S1OCC2C(CO1)C1(Cl)C(Cl)=C(Cl)C2(Cl)C1(Cl)Cl` (stereo not given): the Potency entry was “inactive”. `O=P(Cl)(Cl)Cl`: the “activity change, negative = inhibition” value is -3.84%. On to `c1cc[n+]2c(c1)-c1cccc[n+]1CC2`, for which the “activity change, negative = inhibition” value is -0.0494% [at 52.9 µM].

Take `ClC1=C(Cl)[C@]2(Cl)[C@@H]3[C@H]4C[C@H]([C@@H]5O[C@H]45)[C@@H]3[C@@]1(Cl)C2(Cl)Cl`: the “activity change, negative = inhibition” value was 5.46%. `O=C(Nc1ccc(F)cc1F)c1cccnc1Oc1cccc(C(F)(F)F)c1`: the “activity change, negative = inhibition” value is 5.98%. As to `C[C@@H]1CC2=CC(=O)CC[C@@H]2[C@H]2CC[C@@]3(C)[C@@H](CC[C@]3(C)O)[C@@H]21`, the “activity change, negative = inhibition” value was 4.93% [at 52.9 µM]. On the same count and under the same terms, under `Nc1c(Cl)c(Cl)c(Cl)c(Cl)c1Cl` stands -7.74%; under `CCCCON=O`, 0.307%. On to `O=C1C(Cl)=C(Cl)C(=O)C(Cl)=C1Cl`, for which the Potency is 31.6 µM (active) and 15.9 µM (active). As for `Cc1ccc([N+](=O)[O-])[c]2c1[O][Hg]2`, the Potency was 17.4 µM (active). In the case of `OCC(Br)CBr` (stereo not given), the “activity change, negative = inhibition” value was -0.248%. Still for that read-out and setting: under `CCC[CH2][Sn]([CH2]CCC)([O]C(C)=O)[O]C(C)=O` stands 0.75%; under `CCOP(=O)(OCC)Oc1nc(Cl)c(Cl)cc1Cl`, 3.02%; under `CCC(C)Br` (stereo not given), 0.496%. For the compound `CC1CN1` (stereo not given), the “activity change, negative = inhibition” value was 1.72%.

Turning to `CN(C)c1ccc(N)cc1`, the Potency is 1.74 µM (active). On to `CN1CCc2cc(Cl)c(O)cc2[C@H]2c3ccccc3CC[C@@H]21`, for which the “activity change, negative = inhibition” value is -1.44% [at 52.9 µM].

As for `Clc1ccc(C2(Cn3cncn3)OCCO2)c(Cl)c1`, the “activity change, negative = inhibition” value was 1.81%. For the compound `Cc1cc(C2CC2)nc(Nc2ccccc2)n1`, the Potency is 39.9 µM (active). `CSSC`: the “activity change, negative = inhibition” value is 2.96%. Regarding `CO/N=C(\C(=O)OC)c1ccccc1CO/N=C(\C)c1cccc(C(F)(F)F)c1`, the “activity change, negative = inhibition” value is 1.16%. For `C[N+]1(C)[C@@H]2CC[C@H]1CC(OC(=O)C(CO)c1ccccc1)C2` (stereo not given in full), the “activity change, negative = inhibition” value was -1.95% [at 52.9 µM]. Same read-out and setting: under `O.O.O.O=C([O-])[C@H]([O-])[C@@H]([O-])C(=O)[O-].O=C([O-])[C@H]([O-])[C@@H]([O-])C(=O)[O-].[K+].[K+].[Sb+3].[Sb+3]` stands -4.06%; under `CN1C(=O)[C@@H](NC(=O)c2cc3ccccc3[nH]2)N=C(c2ccccc2)c2ccccc21`, -2.75% [at 52.9 µM].

For `Cc1cccc(Cc2cnc[nH]2)c1C`, the “activity change, negative = inhibition” value was -1.22% [at 52.9 µM].

Turning to `O=[N+]([O-])C(Br)Br`, the Potency is 28.3 µM (active). Same read-out and setting: under `C=CC(=O)[O][Sn]([CH2]CCC)([CH2]CCC)[CH2]CCC` stands 35.6 µM (active); under `[Cl][Hg][c]1ccccc1`, 6.33 µM (active).

Turning to `COC(=O)c1ccccc1S(=O)(=O)NC(=O)Nc1nc(C)nc(OC)n1`, the “activity change, negative = inhibition” value is 0.548%.
